Values joined by “and” are separate entries in the source; they are usually repeats but may differ in a detail not shown here. Identical values can stand only once. Counter-ions that a name gives are not always drawn.
Key:
Experiment in all cases: cell viability relative to vehicle control; higher = less cytotoxic
Details in all cases: 10 µM
[1] = system: K562
Outline: (§1)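 After removal of identity-inconsistent compounds, the Selleck bioactive, kinase and epigenetic probe libraries were screened on CRISPR-edited mutant clones and isogenic wild-type clones of four leukaemia lines. Plates were 384-well, each well holding 2000 cells in 50 µL medium and receiving a single 10 µM acoustically dispensed dose. CellTiter-Glo luminescence was read 48 h later, after the supernatant was taken off. Genedata Screener was used to express viability as percent of the on-plate vehicle control.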

[2] = system: MARIMO
Outline: as §1

[3] = system: MOLM14
Outline: as §1

[4] = system: OCI-AML2
Outline: as §1

| Compound | cell viability ([1]; SRSF2 genotype: SRSF2 P95H/wt) | cell viability ([1]; SRSF2 genotype: SRSF2 wt/wt) [%] | cell viability ([2]; SRSF2 genotype: SRSF2 P95H/wt) [%] | cell viability ([2]; SRSF2 genotype: SRSF2 wt/wt) [%] | cell viability ([3]; SRSF2 genotype: SRSF2 P95H/wt) [%] | cell viability ([3]; SRSF2 genotype: SRSF2 wt/wt) [%] | cell viability ([4]; SRSF2 genotype: P95H/wt) [%] | cell viability ([4]; SRSF2 genotype: wt/wt) [%] |
| --- | --- | --- | --- | --- | --- | --- | --- | --- |
| CC(C)[C@H](C(=O)Nc1ccc(C(=O)NO)cc1)c1ccccc1 | 1.61% and 11.3% | 3.69 | 5.31 | 12.1 | 0.73 | 0.52 | 2.49 | 4.03 |
| O=C(/C=C/c1ccc(O)cc1)C1=C(O)[C@](O)([C@@H]2O[C@H](CO)[C@@H](O)[C@H](O)[C@H]2O)C(O)=C(/C=C2/C(=O)C(C(=O)/C=C/c3ccc(O)cc3)=C(O)[C@@](O)([C@@H]3O[C@H](CO)[C@@H](O)[C@H](O)[C@H]3O)C2=O)C1=O [Safflower Yellow] | 97.2% and 89.1% | 90.4 | 91.5 | 98.8 | 90.4 | 94.9 | 97.7 | 90.5 |
| CCCCc1oc2ccc(NS(C)(=O)=O)cc2c1C(=O)c1ccc(OCCCN(CCCC)CCCC)cc1 [Dronedarone HCl (Multaq)] | 0.8% and 0.71% | 0.61 | 0.56 | 0.71 | 0.53 | 0.6 | 0.5 | 0.55 |
| NCCOc1ccc(Cl)cc1C(=O)Nc1ccc([N+](=O)[O-])cc1Cl | 29.7% and 24.1% | 23.4 | 35.4 | 37.5 | 21.3 | 14.6 | 4.88 | 14.7 |
| CCCCCCCCCCCCCCCC(=O)O [Palmitic acid] | 99.6% and 104% | 98.5 | 96.4 | 114 | 100 | 103 | 95.6 | 114 |
| C/C=C1\[C@H]2C=C(C)C[C@]1(N)c1ccc(=O)[nH]c1C2 [(-)-Huperzine A (HupA)] | 105% and 103% | 108 | 103 | 103 | 115 | 110 | 109 | 103 |
| O=C1NC(=O)C(c2ccccc2[N+](=O)[O-])=C1Nc1ccc(O)c(Cl)c1 | 107% and 104% | 104 | 98.5 | 91.9 | 90.7 | 107 | 122 | 120 |
| O=C(/C=C/c1ccc(CN(CCO)CCc2c[nH]c3ccccc23)cc1)NO [LAQ824 (Dacinostat)] | 1.15% and 10.3% | 2.76 | 5.99 | 11.9 | 0.84 | 0.58 | 1.63 | 2.36 |
| CCOC(=O)C1=C(C)NC(C)=C(C(=O)OCC)C1c1ccccc1/C=C/C(=O)OC(C)(C)C [Lacidipine (Lacipil, Motens)] | 51% and 64.8% | 53.2 | 53.8 | 40.3 | 49.7 | 39.8 | 44 | 42.9 |
| CC(C)c1cc(-c2ccc(F)c3ccccc23)nc(N)n1 | 95.5% and 96.7% | 94.9 | 89.5 | 98.3 | 93.1 | 97.9 | 89.7 | 101 |
| CC12CCC(O)CC1=CCC1C2CCC2(C)C(C(O)CC(O)(C(F)(F)F)C(F)(F)F)CCC12 (stereo unspecified) | 86.1% and 93.4% | 98.3 | 97 | 90.3 | 76.7 | 91.8 | 71.3 | 76.3 |
| CN1[C@@H]2CC[C@H]1C[C@@H](OC(=O)c1c[nH]c3ccccc13)C2 [Tropisetron] | 92.1% and 89.1% | 97.1 | 87.4 | 89 | 105 | 104 | 91.8 | 98.3 |
| CC1=CCC(C(C)(C)O)CC1 (stereo unspecified) | 102% and 104% | 103 | 101 | 105 | 96.1 | 103 | 103 | 103 |
| CCc1ccc(Cc2ccc3c(c2)[C@]2(OC3)O[C@H](CO)[C@@H](O)[C@H](O)[C@H]2O)cc1 [Tofogliflozin(CSG 452)] | 81.3% and 83.7% | 81.2 | 77.3 | 88.5 | 80.2 | 82.5 | 93.8 | 85.6 |
| CO/N=C(\C(=O)N[C@@H]1C(=O)N2C(C(=O)[O-])=C(C[N+]3(C)CCCC3)CS[C@H]12)c1csc(N)n1 [Cefepime Dihydrochloride Monohydrate] | 101% and 102% | 106 | 96.3 | 109 | 105 | 107 | 104 | 113 |
| COc1ccc(C[C@@H](C)NC[C@H](O)c2ccc(O)c(NC=O)c2)cc1 [Arformoterol Tartrate] | 97.2% and 91.1% | 98.8 | 85.2 | 106 | 86.5 | 90.9 | 109 | 103 |
| CCOC(=O)C1=C(COCCN)NC(C)=C(C(=O)OC)C1c1ccccc1Cl (stereo unspecified) [Amlodipine (Norvasc)] | 83% and 92.4% | 84.4 | 73.8 | 78.3 | 53.3 | 62.5 | 38.9 | 50 |
| Cc1c[nH]c2nc(Nc3ccc(N4CCN(C)CC4)c(F)c3)nc(-c3cccc(CC#N)c3)c12 | 11.7% and 1.85% | 4.64 | 4.43 | 2.84 | 0.86 | 0.46 | 0.41 | 4.1 |
| Cc1c(C)c2c(c(C)c1O)CCC(C)(CCCC(C)CCCC(C)CCCC(C)C)O2 (stereo unspecified) [Vitamin E] | 96.5% and 100% | 108 | 106 | 104 | 105 | 104 | 106 | 100 |
| O=C(CCNC(=O)c1ccc(OC(F)(F)F)cc1)N[C@@H]1CCCc2ccccc21 | 105% and 110% | 91.3 | 96 | 105 | 93.7 | 94.6 | 93.8 | 106 |
| COc1ccc(-c2oc3cc(O)cc(O)c3c(=O)c2O)cc1 [kaempferide] | 108% and 104% | 103 | 105 | 119 | 74.6 | 98.2 | 80.7 | 82.7 |

| Compound | cell viability ([1]; SRSF2 genotype: SRSF2 P95H/wt) | cell viability ([1]; SRSF2 genotype: SRSF2 wt/wt) [%] | cell viability ([2]; SRSF2 genotype: SRSF2 P95H/wt) [%] | cell viability ([2]; SRSF2 genotype: SRSF2 wt/wt) [%] | cell viability ([3]; SRSF2 genotype: SRSF2 P95H/wt) [%] | cell viability ([3]; SRSF2 genotype: SRSF2 wt/wt) [%] | cell viability ([4]; SRSF2 genotype: P95H/wt) [%] | cell viability ([4]; SRSF2 genotype: wt/wt) [%] |
| --- | --- | --- | --- | --- | --- | --- | --- | --- |
| COc1cc2ncnc(Nc3ccc(O)c(Br)c3)c2cc1OC | 93.8% and 101% | 96.4 | 85.4 | 84.6 | 32.4 | 24.3 | 61.8 | 63.9 |
| C[C@H](CCC(=O)O)[C@H]1CC[C@H]2[C@@H]3C[C@H](O)[C@@H]4C[C@H](O)CC[C@]4(C)[C@H]3CC[C@]12C [Hyodeoxycholic acid (HDCA)] | 92.5% and 93.9% | 88.6 | 87.5 | 94.3 | 93.5 | 97.5 | 93.1 | 97.4 |
| C=C[C@@H]1CNC(=S)O1 [Epigoitrin] | 103% and 97.6% | 101 | 91.3 | 93.1 | 101 | 99.2 | 103 | 104 |
| Oc1cc2c(cc1O)[C@@H]1c3ccc(O)c(O)c3OC[C@]1(O)C2 [Hematoxylin (Hydroxybrazilin)] | 97% and 94.6% | 94.1 | 95.7 | 98.5 | 99.8 | 99.7 | 101 | 98.4 |
| Cc1ccc(-n2nc(C(C)(C)C)cc2NC(=O)NCc2cc(F)ccc2Oc2ccc3c(cnn3CCO)c2)cc1 [Pexmetinib (ARRY-614)] | 17.1% and 26.4% | 23.6 | 68 | 69.4 | 32.8 | 25.9 | 50 | 54.4 |
| CNCc1ccc(-c2[nH]c3cc(F)cc4c3c2CCNC4=O)cc1 | 94% and 103% | 97.8 | 84.7 | 86.7 | 50 | 29.4 | 44.2 | 55.8 |
| O=c1c2cc(O)c(O)cc2oc2cc(O)c([C@@H]3O[C@H](CO)[C@@H](O)[C@H](O)[C@H]3O)c(O)c12 [Mangiferin] | 106% and 96.7% | 99.3 | 97.7 | 104 | 103 | 104 | 86.5 | 102 |
| NC(=O)CCCSc1nc(N)nc(-c2c(Cl)cc3c4c(cccc24)COC3)n1 | 18.9% and 27.3% | 22.6 | 29.3 | 24.6 | 2.36 | 2.58 | 16.6 | 19.6 |
| CN1CCN(c2ccc(-c3ccncc3-c3cc(F)c(O)c(F)c3)cc2)CC1 | 94.2% and 97.1% | 95.9 | 80.1 | 85.4 | 66.4 | 88.8 | 99.5 | 91.1 |
| CC1=C(C(=O)OC(C)C)C(c2cccc([N+](=O)[O-])c2)C(C(=O)OC2CN(C(c3ccccc3)c3ccccc3)C2)=C(N)N1 (stereo unspecified) [Azelnidipine] | 74.3% and 58.4% | 58.8 | 58.1 | 80.1 | 82.1 | 82.3 | 71.3 | 58 |
| Nc1nc(F)nc2c1ncn2[C@@H]1O[C@H](COP(=O)(O)O)[C@@H](O)[C@@H]1O [Fludarabine Phosphate (Fludara)] | 105% and 112% | 98.7 | 64.2 | 84.9 | 88.1 | 101 | 6.47 | 10.8 |
| CN[C@@H]1[C@H](O)[C@H](NC)[C@H]2O[C@@]3(O)C(=O)C[C@@H](C)O[C@H]3O[C@@H]2[C@H]1O [Spectinomycin 2HCl] | 101% and 102% | 93.5 | 103 | 102 | 104 | 99 | 106 | 94.4 |
| CCOC(=O)[C@H](CCc1ccccc1)N[C@@H](C)C(=O)N1[C@H](C(=O)O)C[C@@H]2CCC[C@@H]21 [Ramipril (Altace)] | 86.6% and 88.3% | 89.9 | 87.7 | 92.3 | 88.2 | 87.4 | 84.8 | 86.3 |
| CCCCCCCCCC(C)O (stereo unspecified) [2-Undecanol] | 109% and 107% | 105 | 111 | 102 | 110 | 108 | 110 | 105 |
| CO[C@H]1/C=C/O[C@@]2(C)Oc3c(C)c(O)c4c(O)c(c(/C=N/N5CCN(C)CC5)c(O)c4c3C2=O)NC(=O)/C(C)=C\C=C\[C@H](C)[C@H](O)[C@@H](C)[C@@H](O)[C@@H](C)[C@H](OC(C)=O)[C@@H]1C [Rifampin] | 106% and 97.3% | 93.9 | 99.9 | 116 | 83.1 | 95.7 | 96.4 | 105 |
| C[C@@H]1O[C@@H](OC[C@H]2O[C@@H](Oc3cc(O)c4c(c3)O[C@H](c3ccc(O)c(O)c3)CC4=O)[C@H](O)[C@@H](O)[C@@H]2O)[C@H](O)[C@H](O)[C@H]1O [Eriocitrin] | 110% and 103% | 108 | 105 | 100 | 117 | 110 | 98.4 | 94.6 |
| CC(=O)Oc1ccccc1C(=O)O.CC(=O)Oc1ccccc1C(=O)O.NC(N)=O [Carbasalate Calcium] | 105% and 106% | 102 | 104 | 105 | 104 | 103 | 102 | 97.8 |
| O=C(NC[C@H](O)CN1CCc2ccccc2C1)c1cc(NC2COC2)ncn1 | 95.9% and 92.8% | 95.6 | 87.6 | 98.1 | 88.8 | 92.6 | 76.3 | 77.1 |
| CN(C)CCC=C1c2ccccc2CCc2ccccc21 [Amitriptyline HCl] | 83.3% and 90.4% | 88.2 | 77.1 | 83 | 79 | 89.7 | 80.7 | 89.2 |
| O=C(Oc1coc(CSc2ncccn2)cc1=O)c1ccc([N+](=O)[O-])cc1 | 88.1% and 95.5% | 100 | 98.3 | 98.7 | 96.5 | 97.4 | 97.9 | 81.8 |
| COc1cc(/C=C/C(=O)O[C@H]2CC[C@]34C[C@]35CC[C@]3(C)[C@@H]([C@H](C)CCC=C(C)C)CC[C@@]3(C)[C@@H]5CC[C@H]4C2(C)C)ccc1O [Gamma-Oryzanol] | 96.7% and 93.9% | 97.5 | 98.5 | 107 | 103 | 101 | 97.7 | 107 |

Reference: the supplement of paper PMC10981050
